The values that follow come from PubChem BioAssay AID1745845 (National Center for Advancing Translational Sciences (NCATS), 2022).

The campaign covered roughly 360,000 compounds. About 2,600 (0.72%) were called active. About 5% were inconclusive and are not listed. Only a selection was taken, and actives are over-represented in it overall. Unmarked numbers belong to inactive results. Calls follow the shape of the dose curve; as a rule, active = well fitted inhibition curve with a large enough effect; inconclusive = small, poorly fitted or top-dose-only effect; inactive = no such curve, though single readings can be large or run the other way.
% is scaled to controls: 0 for no effect and ±100 for the full control effect; potency is read from the fitted curve at half-maximal effect.

The test can be described thus: Primary qHTS for Inhibitors of ATXN expression. Also: nearly all actives have a fitted effect of over 55% in size. The following applies: HEK-293 ATXN2-luciferase reporter, luminescence, 24 h; series mostly up to 57 µM; activity change, negative = inhibition: at the top concentration. From the text:
University of Utah School of Medicine, Salt Lake City, Utah
Spinocerebellar ataxia type 2 (SCA2) is a multisystem neurodegenerative disease caused by a dominantly acting mutation leading to expansion of a polyQ domain in the ataxin-2 protein (ATXN2). SCA2 patients develop progressive ataxia and later lose function in other neuronal systems. Prominent parkinsonian signs develop in some patients. Like many neurodegenerative disorders, no symptomatic or disease-modifying treatments are known.
The primary objective of the proposed research is to identify compounds inhibiting ATXN2 expression and to test them for efficacy in SCA2 mouse models. We have developed a cell-based assay paired with an in vivo mouse model using identical luciferase expression constructs. This approach takes advantage of an ATXN2-luciferase transgene, with the luciferase gene flanked by the upstream and downstream portions of the ATXN2 gene. Here we describe a 5-7 dose quantitative high thoroughput screen (qHTS) for compounds lowering ATXN2 expression. We screened the NIH Molecular Libraries Small Molecule Repository (MLSMR) and NCGC's mechanistically annotated (MIPE) and drug repurposing (NPC) collections of compounds for lowering expression of an ATXN2-luciferase reporter in HEK-293 cells. The assay is a multiplexed cell viability assay to ensure target reduction in the absence of cytotoxicity. Secondary qHTS assays included a CMV-luciferase reporter expressed in HEK-293 cells as well as a biochemical assay using recombinant luciferase to detect inhibitors of the reporter enzyme. Compounds that inhibit ATXN2 expression but is not cytotoxic were selected for confirmatory and secondary screens.
PROTOCOL TABLE (as described by Inglese J, Shamu CE and Guy RK. 2007)
SEQUENCE No. (e.g., 1, 2, 3, etc.); […] (e.g., Cells, Incubation, Reagent, etc.); VALUE; DESCRIPTION.
1; Cells; 4 uL; white, solid bottom, 1536-well Greiner assay plate.
2; Incubation; 2 hr; 37 degree C in 5% humidified CO2.
3; Compounds; 23 nL; Kalypsis pintool (Wako USA) equipped with a 1536-well pin head.
4; Incubation; 24 hr; 37 degree C in 5% humidified CO2.
5; Reagent; 1 uL; Gly-Phe-7-Amino-4-trifluoromethylcoumarin.
6; Incubation; 30 min; 37 degree C in 5% humidified CO2.
7; Detection; Fluorescence; ViewLux plate reader (PerkinElmer).
8; Reagent; 3 uL; SteadyGlo luciferase solution (Promega).
9; Incubation; 5 min; room temperature.
10; Detection; Luminescence; ViewLux plate reader (PerkinElmer).
NOTES (numbers refer to Sequence numbers above)
1. S2 cells expressing ATXN2-luciferase reporter were suspended in phenol-red free DMEM and dispensed in assay plates using a Multidrop Combi dispenser (Thermo Fisher Scientific).
2. Assay plates were incubated. Evaporation was prevented by covering assay plates with metal lids containing holes to allow gas diffusion.
3. Compounds were added in a dose response manner with the final concentrations of 57, 11.4, 2.28, 0.46, 0.091, 0.018, 0.0037 uM. Vehicle-only plates, with DMSO being pin-transferred to columns 5-48, were inserted uniformly at the beginning and the end of each library to monitor and record any shifts in assay performance.
5. 125 uM Gly-Phe-7-Amino-4-trifluoromethylcoumarin (MP Biomedicals) working concentration was used at a final concentration of 25 uM.
7. To assess cell viability; the assay plates were read using the ViewLux high-throughput CCD imager (PerkinElmer), wherein single end-point fluorescence measurement was acquired (excitation 405/10; emission 540/25 nm).
8. Detection reagent SteadyGlo Luciferase (Promega) was added to the assay plate.
10. Luminescence is then measured on the ViewLux imager equipped with a clear emission filter using a 2 sec exposure. All screening operations were performed on a fully integrated robotic system (Kalypsys) containing one RX-130 and two RX-90 anthropomorphic robotic arms (Staubli).
[…]
Take `O=C(COc1ccc(Cl)cc1Cl)N/N=C/c1ccccn1`: the “activity change, negative = inhibition” value is -9.91%.
For `C=C1C(=CC=C2CCC[C@]3(C)[C@@H]([C@H](C)C=C[C@H](C)C(C)C)CC[C@@H]23)C[C@@H](O)C[C@@H]1O`, the “activity change, negative = inhibition” value was 104%.
Consider `CCN(CC)CCC(c1ccc2c(c1)OCO2)c1c(OC)cc(OC)c2c(-c3ccccc3)cc(=O)oc12` (stereo not given), for which the Potency is 31.6 µM (active).
`O=C1CC(c2ccc(F)cc2F)c2cc3c(cc2N1)OCO3` (stereo not given): the “activity change, negative = inhibition” value was -15.4%.
For the compound `O=C(OCC(O)CO)c1ccccc1Nc1ccnc2c(C(F)(F)F)cccc12` (stereo not given), the “activity change, negative = inhibition” value is -12.2%.
With `Oc1c(Cl)cc(Cl)c(Cl)c1Cc1c(O)c(Cl)cc(Cl)c1Cl`, the Potency was 28.2 µM (active).
For the compound `Cc1ccc(-c2nc(S(=O)(=O)c3ccc(C)cc3)c(N3CCCCCC3)o2)cc1`, the “activity change, negative = inhibition” value was -8.34%.
With `Cc1ccc(-n2c(SCC(=O)Nc3cccc(F)c3)nc3c(oc4ccccc43)c2=O)cc1C`, the “activity change, negative = inhibition” value was 14.2%.
As to `COC(=O)c1nc(NC(=O)c2ccccc2)n[nH]1`, the “activity change, negative = inhibition” value was -7.98%.
For `Cc1nnc(SCc2cc(=O)c3cc(F)ccc3[nH]2)n1C`, the “activity change, negative = inhibition” value was 10.9%.
Regarding `Cc1cccc(N2CCN(C(=O)c3ccc4c(c3)CCN4S(=O)(=O)c3ccccc3)CC2)c1C`, the “activity change, negative = inhibition” value was -26.9%.
Same read-out and setting: as for `COc1ccc(NC(=O)Nc2cccc(-c3noc(C)n3)c2)cc1`, the figure is 3.77%.
For `Cc1ccc(C)c(N2CCN(C(=O)CCCCCn3c(=S)[nH]c4ccc(N5CCOCC5)cc4c3=O)CC2)c1`, the Potency is 2.82 µM (active).
For `COc1ccccc1-n1nnnc1SCC(=O)NC(=O)Cc1ccccc1`, the “activity change, negative = inhibition” value is 1.79%.
As for `Cc1ccc(-c2ncc(Cl)cc2-c2ccc(S(C)(=O)=O)cc2)cn1`, the “activity change, negative = inhibition” value was 10.3%.
`COc1ccc(C(=O)/C=C/Nc2ccccn2)cc1`: the Potency was 8.91 µM (active).
Consider `COc1ccc2c(c1)c(=Cc1ccc(N(C)C)cc1)c1cc(-c3ccccc3)[n+](C)n12`, for which the Potency was 8.91 µM (active).
Consider `CC(C)(C)c1ccc(OCC(=O)N2CCC(c3nc4ccccc4s3)CC2)cc1`, for which the “activity change, negative = inhibition” value is 5.8%.
Consider `Cc1ccc(CN2CCCn3nc(C(=O)NCc4ccccc4Cl)cc3C2=O)cc1`, for which the “activity change, negative = inhibition” value is -27.7%.
Take `Cc1ccc(S(=O)(=O)c2nnn3c2nc(N2CCN(c4ccccc4F)CC2)c2cc(Cl)ccc23)cc1C`: the “activity change, negative = inhibition” value was 4.45%.
`CC(=O)c1cccc(-c2cnc3c(NC=O)cc(-c4ccc(N(C)C)cc4)cn23)c1`: the “activity change, negative = inhibition” value is 0%.
As to `O=C(NC(Nc1nc2ccc([N+](=O)[O-])cc2s1)(C(F)(F)F)C(F)(F)F)c1ccccc1`, the Potency is 0.891 µM (active).
For the compound `COc1ccc(-c2c(C)c3ccc(O)c(CN4CCCC4)c3oc2=O)cc1OC`, the “activity change, negative = inhibition” value is -15.7%.
As for `O=C1c2c(O)cccc2[C@@H]([C@@H]2O[C@H](CO)[C@@H](O)[C@H](O)[C@H]2O)c2cc(CO)cc(O)c21`, the “activity change, negative = inhibition” value was 10.2%.
On the same count and under the same terms, as for `Cc1nc(Nc2ccccc2C)c2cnn(C)c2n1`, the figure is -6.74%; as for `COc1ccc(NC(=O)C(=O)NCc2ccco2)cc1`, 26.5%; as for `COc1ccc(Sc2ccc(NC(=O)c3cccc(Cl)c3)cc2C#N)cc1`, -0.357%.
Regarding `CCc1ccc(CNC(=O)C2CCN(c3nnc(C)c4c(C)n(-c5ccc(C)cc5)nc34)CC2)cc1`, the Potency was 31.6 µM (active).
On to `CC1(C)OC[C@@H](COC(=O)CCc2ccc(OC[C@@H](O)CNCCNC(=O)N3CCOCC3)cc2)O1`, for which the “activity change, negative = inhibition” value was 1.02%.
`Cc1ccc(S(=O)(=O)N2CCC(C(=O)Nc3cc(C)ccc3C)CC2)cc1`: the “activity change, negative = inhibition” value is -3.58%.
Regarding `COc1cccc(CN2CCC(C(=O)NC(c3ccc4c(c3)OCO4)c3ccccn3)CC2)c1` (stereo not given), the “activity change, negative = inhibition” value is -4.28%.
Turning to `CCOc1ccc(CNC(=O)c2cccc(Nc3nc4ccccc4n4nnnc34)c2)cc1OC`, the “activity change, negative = inhibition” value is 13.1%.
`COC(=O)Nc1nc2ccc(C(=O)C3CC3)cc2[nH]1`: the “activity change, negative = inhibition” value is 0.457%.
Consider `CCN1CCN(C(=O)N[C@@H](C(=O)N[C@@H]2C(=O)N3[C@@H]2SC(C)(C)[C@H]3C(=O)O)c2ccccc2)C(=O)C1=O`, for which the “activity change, negative = inhibition” value is 6.23%.
Regarding `CC(C)OCCCn1c(SCC(=O)c2ccccc2)nc2c(sc3ccccc32)c1=O`, the “activity change, negative = inhibition” value is -1.85%.
Take `Cc1cc(Cl)ccc1-c1nc(NCCN(C)C)nc2ccsc12`: the “activity change, negative = inhibition” value is -22.9%.
Consider `O=C(N/N=C/c1ccccn1)C12CC3CC(CC(C3)C1)C2`, for which the “activity change, negative = inhibition” value is -2.2%.
As to `COc1ccc(OC)c(CNC(=O)Cn2nc(C)c3c(C)n(-c4ccccc4)nc3c2=O)c1`, the “activity change, negative = inhibition” value was -14.1%.
Same read-out and setting: as for `CC1(C(=O)NCc2cccc3ccccc23)CCN1Cc1ccc(-c2ccccc2)o1` (stereo not given), the figure is -26.5%; as for `CC(=O)c1cccc(-c2cnc3c(NC=O)cc(-c4cccc(C(=O)N(C)C)c4)cn23)c1`, -7.72%.
Turning to `CSc1ccccc1NC(=O)CCS(=O)(=O)c1nc(-c2cccs2)cc(C(F)(F)F)n1`, the “activity change, negative = inhibition” value is 11.6%.
With `CN(c1ccccc1)S(=O)(=O)c1ccc(Cl)c(C(=O)NCCc2c[nH]c3ccccc23)c1`, the “activity change, negative = inhibition” value is 0.602%.
As for `CN(CC(=O)Nc1ccccc1F)S(=O)(=O)c1ccc2c(c1)c(=O)n(C)c(=O)n2C`, the “activity change, negative = inhibition” value is 1.48%.
As for `O=C1NC(=O)C(=Cc2cccc(C(F)(F)F)c2)S1`, the “activity change, negative = inhibition” value is 21.6%.
With `Cc1cc(C)c2sc(NC(=O)c3ccc(S(=O)(=O)N4CCCC4)cc3)nc2c1`, the “activity change, negative = inhibition” value was 9.87%.
`O=[N+]([O-])c1c(NCCO)cc(Sc2nc3ccccc3s2)c2nonc12`: the Potency was 14.1 µM (active).
With `COC(=O)Cc1ccc(OCC(=O)Nc2ccc(OC(F)(F)F)cc2)cc1`, the “activity change, negative = inhibition” value is -6.45%.
Take `COc1ccc2cc1Oc1ccc(cc1)C[C@H]1c3cc(c(OC)cc3CCN1C)Oc1c(O)c(OC)cc3c1[C@H](C2)N(C)CC3`: the Potency was 25.1 µM (active).
Regarding `COC(=O)c1ccc2nc(-c3ccc(OC)c(OC)c3)c(Cc3ccccc3)n2c1`, the “activity change, negative = inhibition” value was -6.06%.
Turning to `Cc1ccc(Cl)cc1NC(=O)CN1CCN(S(=O)(=O)N2CCOCC2)CC1`, the “activity change, negative = inhibition” value was 3.26%.
